Laboratory results reported in the supplement of paper PMC3545927.
This is one part of the list. No count for the full screen is at hand.

Molecular target: furin, P09958
Test: furin cleavage Z-score vs untreated control; higher = more cleavage, active = 3.5 or more, inactive = 1 or less, 8 variable residues between constant flanks
Outline: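 In 50 mM HEPES pH 7.5 with CaCl2 and NaCl, purified furin was incubated with bead-anchored 8-mer peptide–cDNA fusions at 1:10 enzyme:substrate in 0.01 ml. Incubation times were 7.5, 15 and 30 min. DNA set free by cleavage was adapter-tagged by PCR and sequenced, with read counts taken as abundance. Log counts relative to furin-free reactions, after lowess adjustment and median absolute deviation scaling, form the cleavage Z-score.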

furin, P09958, sequence (P09958 whole entry): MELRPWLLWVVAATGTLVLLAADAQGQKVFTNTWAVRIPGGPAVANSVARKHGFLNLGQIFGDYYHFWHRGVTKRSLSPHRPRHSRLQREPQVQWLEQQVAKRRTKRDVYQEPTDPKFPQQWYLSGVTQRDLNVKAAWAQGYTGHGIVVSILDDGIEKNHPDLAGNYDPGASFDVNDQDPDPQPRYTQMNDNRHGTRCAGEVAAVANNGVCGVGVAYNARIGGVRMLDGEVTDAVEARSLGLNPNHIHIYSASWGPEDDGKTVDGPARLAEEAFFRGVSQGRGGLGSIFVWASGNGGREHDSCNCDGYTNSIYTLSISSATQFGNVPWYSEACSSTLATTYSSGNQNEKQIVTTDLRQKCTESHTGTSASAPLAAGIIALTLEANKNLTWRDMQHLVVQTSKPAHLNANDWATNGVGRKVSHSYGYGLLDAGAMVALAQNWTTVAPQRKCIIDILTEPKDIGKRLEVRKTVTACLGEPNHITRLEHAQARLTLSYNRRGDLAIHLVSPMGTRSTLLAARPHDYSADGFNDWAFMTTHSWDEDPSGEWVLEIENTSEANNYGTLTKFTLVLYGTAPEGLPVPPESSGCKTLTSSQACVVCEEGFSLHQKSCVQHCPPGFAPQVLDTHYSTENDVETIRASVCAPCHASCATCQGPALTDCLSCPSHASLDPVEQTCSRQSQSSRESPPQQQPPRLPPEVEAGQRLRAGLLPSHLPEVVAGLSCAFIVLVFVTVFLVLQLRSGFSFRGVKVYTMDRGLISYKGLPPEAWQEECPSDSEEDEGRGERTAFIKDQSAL

Row | Sequence | furin cleavage Z-score (7.5 min) | furin cleavage Z-score (15 min) | furin cleavage Z-score (30 min)
1 | CAMHECSQHLAGNASASA [HC1695] | 0.819 (inactive) | 2.72 | 1.59
2 | CAFQVAHLHAAGNASASA [HC772] | -0.105 (inactive) | -0.994 (inactive) | -1.62 (inactive)
3 | CAEVVTSMWVAGNASASA [HC2206] | 0.942 (inactive) | -0.688 (inactive) | -0.185 (inactive)
4 | CACTANHDSPAGNASASA [HC1268] | -0.651 (inactive) | -0.843 (inactive) | -2.03 (inactive)
5 | CADLLEDNVTAGNASASA [HC1433] | 0.275 (inactive) | -2.11 (inactive) | -1.66 (inactive)
6 | CAGNLPGCSFAGNASASA [HC244] | -0.0639 (inactive) | 0.93 (inactive) | -0.123 (inactive)
7 | CARPKRSHHCAGNASASA [FS-2399] | 4.25 (active) | 6.93 (active) | 6.58 (active)
8 | CAMEECSQHCAGNASASA [HC1780] | 1.81 | -0.183 (inactive) | 1.82
9 | CARPKRSKRQAGNASASA [FS-1068] | 12.3 (active) | 11.8 (active) | 9.11 (active)
10 | CAYSALHKRQAGNASASA [FS-1505] | 1.15 | -1.98 (inactive) | 1.13
11 | CARPKRKGKCAGNASASA [FS-1761] | 0.0893 (inactive) | 0.774 (inactive) | 1.28
12 | CALPFRSKRQAGNASASA [FS-684] | 9.98 (active) | 10.9 (active) | 7.98 (active)
13 | CALHKREKRQAGNASASA [FS-1023] | 13.9 (active) | 12.1 (active) | 10.2 (active)
